Assay results: PubChem BioAssay AID2283170 (EPA ToxCast)
Records with an inconclusive call do not appear. Active and inactive are the calls of the source. The calls were made as follows: active = hit-call score of the fitted dose curve at least 0.9, where 1 is the maximum; inconclusive = response in the unintended direction; inactive = score below 0.9.

What follows are compounds tested against human Lymphocyte-cell Factor Kinase (Lck), LCK (gene 3932) (UniProt P06239) (assay: NVS_ENZ_hLck: NovaScreen (NVS) Enzymatic Assay for human Lymphocyte-cell Factor Kinase (Lck)).
Protocol: NVS_ENZ_hLck is a biochemical, single-readout assay that uses extracted gene-proteins in a cell-free assay. Measurements were taken 1 hour after chemical dosing in a 384-well plate.NVS_ENZ_hLck is one of one assay component(s) measured or calculated from the NVS_ENZ_hLck assay. It is designed to make measurements of enzyme activity, a form of enzyme reporter, as detected with fluorescence intensity signals by Fluorescence and electrophoretic mobility shift technology.Data from the assay component NVS_ENZ_hLck was analyzed into 1 assay endpoint. This assay endpoint, NVS_ENZ_hLck, was analyzed in the positive analysis fitting direction relative to DMSO as the negative control and baseline of activity. Using a type of enzyme reporter, loss-of-signal activity can be used to understand changes in the enzymatic activity as they relate to the gene LCK. Furthermore, this assay endpoint can be referred to as a primary readout, because this assay has produced […] where this one serves a enzymatic activity function. To generalize the intended target to other relatable targets, this assay endpoint is annotated to the kinase intended target family, where the subfamily is non-receptor tyrosine kinase.
Binding assays used specific radioligands (tritiated, iodinated) with non-radioactive competitive displacement ligands in agonist or antagonist protocols (as indicated) and various reference compounds and inhibitors to titrate specific binding to receptors and transporters. Most enzyme assays (CYPs, kinases, phosphatases, proteases, HDACs) used recombinant protein and specific substrates (fluorescence mostly, some colorimetric and radioactive) and inhibitors, followed by a biochemical separation of substrate and product. All assays for the biochemical HTS were initially run in duplicate at a single concentration (10 uM for CYP450 assays and 25 uM for all others). Assay-chemical combinations meeting a pre-defined threshold (e.g., 30% inhibition and other criteria defined below) were then run in singleton concentration-response format with maximum concentration of 20 uM for CYPs and 50 uM for all others. Each assay was run with positive and negative controls, and concurrent controls on every plate. The follow-up (secondary) screen tested active chemical-pairs in concentration series, as well as a few additional assays not tested in the primary screen, some selected negative inactives, and several cases re-run in the concentration series for confirmatory purposes.

human Lymphocyte-cell Factor Kinase (Lck), LCK (gene 3932), sequence (P06239 whole entry, looked up): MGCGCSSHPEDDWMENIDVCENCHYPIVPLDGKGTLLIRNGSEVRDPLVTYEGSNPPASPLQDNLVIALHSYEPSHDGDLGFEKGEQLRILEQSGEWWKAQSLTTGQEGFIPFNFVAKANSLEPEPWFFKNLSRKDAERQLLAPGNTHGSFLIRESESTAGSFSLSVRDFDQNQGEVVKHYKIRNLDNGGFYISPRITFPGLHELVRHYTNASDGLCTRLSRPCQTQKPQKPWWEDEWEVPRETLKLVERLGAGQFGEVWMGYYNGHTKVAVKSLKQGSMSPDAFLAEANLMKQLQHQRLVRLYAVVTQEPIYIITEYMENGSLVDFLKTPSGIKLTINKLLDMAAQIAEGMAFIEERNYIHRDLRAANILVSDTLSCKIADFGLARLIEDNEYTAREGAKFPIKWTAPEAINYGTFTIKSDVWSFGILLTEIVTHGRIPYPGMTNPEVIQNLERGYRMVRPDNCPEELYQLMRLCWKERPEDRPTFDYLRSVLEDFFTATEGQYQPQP

Compound	AC50	outcome
c1ccc(Nc2ccccc2)cc1	10.6 µM (active)	
c1ccc2[nH]c(-c3cscn3)nc2c1		inactive
S=C([S-])NCCNC(=S)[S-].[Mn+2]		inactive
O=C(Nc1ccc([N+](=O)[O-])cc1Cl)c1cc(Cl)ccc1O		inactive
